Drawing on article PMC12136788, this text covers binding signal for 6 molecules.

T1: UNK ZnF1-6 (called full-length) (human, UniProt Q9C0B0 30-357)
T1 sequence: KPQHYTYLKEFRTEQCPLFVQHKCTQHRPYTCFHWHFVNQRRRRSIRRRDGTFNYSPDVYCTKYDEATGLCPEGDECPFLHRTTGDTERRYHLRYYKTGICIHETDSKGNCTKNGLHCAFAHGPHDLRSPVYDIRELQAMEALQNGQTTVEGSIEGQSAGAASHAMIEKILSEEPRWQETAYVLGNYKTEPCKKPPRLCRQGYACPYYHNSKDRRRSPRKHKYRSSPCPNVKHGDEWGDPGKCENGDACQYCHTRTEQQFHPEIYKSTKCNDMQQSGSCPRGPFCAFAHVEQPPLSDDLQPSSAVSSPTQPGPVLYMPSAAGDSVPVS

B1: chr16:70160055:70160156:+|3pUTR|ENSG00000090857|msi1|total|mutant (ssRNA)
RNA: GGGAGUUCUACAGUCCGACGAUCUUGUGCUCACCACGAAGGAUGGUCUCUGCCUUCUCUUGUCGGUGUAUGCCAUCUGAACCCCGGAACACAAAGUAUAUUGGCCUCAAACGGAGACCCAGGGUUGCCAGUUUUCCGUGGGCCCAACAGAGGAUUGAGCAUCA
B2: chr12:68660398:68660499:+|3pUTR|ENSG00000127314|msi1|FALSE|unique (ssRNA)
RNA: GGGAGUUCUACAGUCCGACGAUCUUGAGGUGGCCAAAUGUAAACUAAAAGCCUUAAUUAAAGUGGUGCAAUUUUGUAUAACUUAGCAUCAGUAGUUCAAUAAAUUUGGAUUGCCAUGCAAGGGCUUGCAUUAUAAUUACUUGCCAACAGAGGAUUGAGCAUCA
B3: chr4:186588032:186588133:-|3pUTR|ENSG00000083857|msi1|FALSE|unique (ssRNA)
RNA: GGGAGUUCUACAGUCCGACGAUCUUUUUUUACUAUAACCAGGGUUUCAUUCUGUCUUUUUCCACUGAAGUGUGACAUUUUGUUAGUACAUUUCAGUGUAGUCAUUCAUUUCUAGCUGUACAUAGGAUGAAGGAGAGAUCAGAUCAACAGAGGAUUGAGCAUCA
B4: chr1:225496770:225496921:-|3pUTR|ENSG00000154380|msi1|FALSE|unique (ssRNA)
RNA: GGGAGUUCUACAGUCCGACGAUCUUUUUUAAUUGCAGACAGUAAUGCAUGUCACACUAAUAUGUAGUGGCCUUUUCAAGGCCUAGUCCCAGGGAAAACAUUUUGUAGAGUAUAGGGGAGUGGGAGGAAGGGGAGGAAUAAUUUCAACAGAGGAUUGAGCAUCA
B5: chr13:45969211:45969312:-|CDS|ENSG00000123200|unk|FALSE|unique (ssRNA)
RNA: GGGAGUUCUACAGUCCGACGAUCGUCCCUGACCGUACAGAGGUGACAGAAGCAGAGCAUACUGCCACCGCCACGACUCCUGGUAGUACCCCUUCUCCUCUAUCUUCUCUUCUUCCUCCUCCACCGCCUGUGGCUACUGCCACUCAACAGAGGAUUGAGCAUCA
B6: ENSG00000107863:be:win_5851|CDS_3pUTR|ENSG00000107863|bound_else_gene|NA|bound_elsewhere_windowed (ssRNA)
RNA: GGGAGUUCUACAGUCCGACGAUCAAAGCAGAGUUUCAUCCCUGUCUUUAAACUGGGGGUAUGUCCACUCUAGCAAGUAAAAAAACUACUGUUACACGUUCCAGUAACUCUGUCAAUAUUUUCUUGUAUCAGAAUUGUUAUUAUCAACAGAGGAUUGAGCAUCA

In all, about 5,800 sequences were measured (“enrichment r”: median about 0.68, highest 2% from about 11 on). The full list was thinned out, with the highest values kept by preference.

The assay addresses T1, UNK ZnF1-6 (called full-length). Description: nsRBNS (natural sequence RNA bind-n-seq); RBNS binding buffer (assumed for nsRBNS): 25 mM Tris pH 7.5, 150 mM KCl, 3 mM MgCl2, 0.01% Triton X-100, 500 ug/ml BSA, 20 U/ml SUPERase-In, 4 C; UNK is unkempt and MSI1 is Musashi-1; names of the RNAs are library labels; protein concentration not given here; high values mean tight binding.
As to B1, the binding signal amounted to 0.469 enrichment R. B2 came in with a binding signal of 0.685 enrichment R. Take B3: the binding signal was found to be 1.31 enrichment R. Next, B4: 7.59 enrichment R; B5: 1.84 enrichment R; B6: 0.426 enrichment R.
